Results taken from PubChem BioAssay.
Calls of active or inactive are those of the source.

How the values were obtained:
[1] = molecular target: Albumin (Bos taurus) (UniProt P02769); experiment: bovine serum albumin binders on microarray, profiling panel, artefact control for SMM control protein annotation, biochemical, small-molecule microarray, Alexa647 label, 635/667 nm fluorescence (AID 1118); conditions: BSA-A647 binding, fluorescence 635 nm, higher = more signal;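 note: score merges 667 nm emission intensity and signal-to-noise per printed compound spot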
[2] = small-molecule microarray binders of probe aXIP, primary screen, biochemical, NeuroSMM set, 635/667 nm fluorescence (AID 1119); conditions: higher = more signal, called active from +8 up or from −8 down;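 note: probe is the protein aXip251-270 applied at 1 µg/mL to compound-printed slides; binding of probe to printed compounds measured as 667 nm fluorescence plus signal to noise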
[3] = small-molecule binders of probe aNOTCH3, primary screen, biochemical, small-molecule microarray, 635/667 nm fluorescence (AID 1120); conditions: higher = more signal;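 note: probe is a biotin-tagged antibody raised against NOTCH3 rather than NOTCH3 protein; score merges spot fluorescence near 667 nm with spot signal to noise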
[4] = small-molecule binders of probe aNOTCH2, primary screen, biochemical, small-molecule microarray, 635/667 nm fluorescence (AID 1121); conditions: higher = more signal;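 note: score merges feature fluorescence read at 667 nm with its signal to noise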
[5] = molecular target: Carbonic anhydrase 2 (Homo sapiens) (UniProt P00918); experiment: CAII small-molecule binders, profiling panel, biochemical, small-molecule microarray, Alexa647-labelled CAII (AID 1122); conditions: CAII-A647 binding fluorescence, higher = more signal
[6] = COS7 lysate on small-molecule microarray, probe aHis, 635 nm (AID 1123); conditions: COS7 cell lysate, fluorescence, higher = more signal;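 note: z-score combines 667nm fluorescence intensity with signal-to-noise per printed compound spot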
[7] = compound binding in COS7 lysate, probe aLAP1, primary screen, cell lysate, small-molecule microarray (AID 1124); conditions: probe aLAP1, fluorescence, higher = more signal;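 note: lysate comes from COS7 cells expressing LAP1 and is applied at 0.3 µg/mL; score merges spot fluorescence near 667 nm with signal-to-noise over triplicate slides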
[8] = test system: Sam68 (KHDRBS1); experiment: Sam68 small-molecule binders, primary screen, biochemical, small-molecule microarray, 635 nm fluorescence (AID 1125); conditions: small-molecule microarray binding, higher = more signal;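 note: score merges 667 nm channel intensity with signal to noise over triplicate slides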
[9] = test system: Chordin-like protein 2 (CHRDL2); experiment: CHRDL2 small-molecule binders, primary screen, biochemical, small-molecule microarray, 635 nm fluorescence (AID 1126); conditions: small-molecule microarray binding, fluorescence 635 nm; higher = more signal;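 note: printed compound slides probed with Chrdl2 protein at 4 µg/mL for 1 h at 4 C; score merges 667 nm emission intensity with signal to noise over three replicate slides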
[10] = molecular target: Concanavalin-A (Canavalia ensiformis) (UniProt P02866); experiment: ConA small-molecule binders, primary screen, artefact control for SMM control protein annotation, biochemical, small-molecule microarray, Alexa647 label, 635 nm (AID 1127); conditions: ConA-A647 binding fluorescence, higher = more signal;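 note: z combines 667 nm emission intensity with signal-to-noise across three replicate slides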
[11] = anti-His antibody binders, primary screen, artefact control for SMM control protein annotation, biochemical, small-molecule microarray, 635 nm fluorescence (AID 1128); conditions: anti-His Alexa647 antibody binding, higher = more signal;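 note: score merges feature fluorescence with signal-to-noise for each printed compound spot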
[12] = test system: Human papillomavirus type 1a E7 protein (residues 1-88); experiment: HPV1a E7 small-molecule binders, primary screen, biochemical, small-molecule microarray, residues 1-88, 635 nm (AID 1129); conditions: small-molecule microarray binding, fluorescence 635 nm; higher = more signal
[13] = molecular target: Focal adhesion kinase 1 (Homo sapiens) (UniProt Q05397); experiment: small-molecule microarray binders of FAK, primary screen, biochemical, 635/667 nm fluorescence, BSA, DTT (AID 1130); conditions: PTK2 binding, 635 nm fluorescence, higher = more signal;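 note: composite of spot emission at 667 nm and signal to noise over triplicate slides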
[14] = test system: Fibrinogen (Alexa647-labelled); experiment: fibrinogen binders on compound microarrays, profiling panel, artefact control for SMM control-protein annotation, biochemical, small-molecule microarray, 635/667 nm fluorescence (AID 1131); conditions: fibrinogen-A647 binding fluorescence, higher = more signal;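 note: z-score merges 667 nm fluorescence with per-spot signal-to-noise over triplicate slides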
[15] = molecular target: Follistatin (Homo sapiens) (UniProt P19883); experiment: follistatin binders on small-molecule microarrays, primary screen, biochemical, small-molecule microarray, 635/667 nm fluorescence (AID 1132); conditions: FST binding, 635 nm fluorescence, higher = more signal
[16] = molecular target: Fibroblast growth factor 2 (Homo sapiens) (UniProt P09038); experiment: FGF2 binders on small-molecule microarrays, primary screen, biochemical, small-molecule microarray, 635/667 nm fluorescence (AID 1133); conditions: small-molecule microarray binding, FGF2, fluorescence 635/667; higher = more signal
[17] = mitochondrial membrane potential change in A549 cells, profiling panel, cell-based, JC-1 fluorescence, basal, 24 h, 100 nL (AID 1138); conditions: higher = more signal;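 note: A549 lung adenocarcinoma cells under basal conditions with no added stimulus; test concentration not given here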
[18] = test system: Lefty1; experiment: Lefty1 binders on small-molecule microarrays, primary screen, biochemical, small-molecule microarray, 635/667 nm fluorescence (AID 1139); conditions: small-molecule microarray binding, fluorescence 635/667; higher = more signal
[19] = test system: wheat germ agglutinin (Triticum aestivum), Alexa647-labelled; experiment: wheat germ agglutinin binders on compound microarrays, profiling panel, artefact control for SMM control-protein annotation, biochemical, small-molecule microarray, 635/667 nm fluorescence (AID 1140); conditions: WGA-A647 binding, 635 nm fluorescence, higher = more signal;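 note: score merges 667 nm feature emission with signal to noise over triplicate slides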
[20] = molecular target: Luciferin 4-monooxygenase (Photinus pyralis) (UniProt P08659); experiment: firefly luciferase enzyme inhibitors, primary screen, biochemical, luminescence, purified enzyme, 2006 set (AID 1141); conditions: SteadyGlo luminescence, 30 min, higher = more signal, called active from +8 up or from −8 down;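 note: cell-free assay with purified firefly luciferase at 100 ng per well in PBS; test concentration not given here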
Luciferin 4-monooxygenase (Photinus pyralis), sequence (P08659 whole entry, looked up): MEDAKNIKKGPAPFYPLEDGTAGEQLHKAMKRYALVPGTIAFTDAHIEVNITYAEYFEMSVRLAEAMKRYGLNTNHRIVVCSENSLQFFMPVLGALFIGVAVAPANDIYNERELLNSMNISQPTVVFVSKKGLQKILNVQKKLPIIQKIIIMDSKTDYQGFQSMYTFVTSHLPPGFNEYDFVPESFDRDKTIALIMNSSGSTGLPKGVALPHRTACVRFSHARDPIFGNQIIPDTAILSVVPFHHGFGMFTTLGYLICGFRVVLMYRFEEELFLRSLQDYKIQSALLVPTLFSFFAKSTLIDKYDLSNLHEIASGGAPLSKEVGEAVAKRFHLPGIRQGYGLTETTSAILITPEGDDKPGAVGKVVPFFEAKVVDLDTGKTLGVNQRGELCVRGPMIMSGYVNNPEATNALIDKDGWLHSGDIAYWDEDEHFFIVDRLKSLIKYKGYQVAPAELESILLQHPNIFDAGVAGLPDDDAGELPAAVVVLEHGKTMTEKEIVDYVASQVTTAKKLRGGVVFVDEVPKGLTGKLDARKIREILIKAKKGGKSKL

Concanavalin-A (Canavalia ensiformis), sequence (P02866 whole entry, looked up): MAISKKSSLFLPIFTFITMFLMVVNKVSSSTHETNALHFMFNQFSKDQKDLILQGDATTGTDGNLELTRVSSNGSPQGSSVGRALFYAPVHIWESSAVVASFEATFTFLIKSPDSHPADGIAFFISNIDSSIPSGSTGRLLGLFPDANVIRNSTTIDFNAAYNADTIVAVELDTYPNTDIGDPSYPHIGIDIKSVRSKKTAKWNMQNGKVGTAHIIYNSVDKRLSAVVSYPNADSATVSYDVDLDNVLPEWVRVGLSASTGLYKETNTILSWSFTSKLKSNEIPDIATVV
Follistatin (Homo sapiens), sequence (P19883 whole entry, looked up): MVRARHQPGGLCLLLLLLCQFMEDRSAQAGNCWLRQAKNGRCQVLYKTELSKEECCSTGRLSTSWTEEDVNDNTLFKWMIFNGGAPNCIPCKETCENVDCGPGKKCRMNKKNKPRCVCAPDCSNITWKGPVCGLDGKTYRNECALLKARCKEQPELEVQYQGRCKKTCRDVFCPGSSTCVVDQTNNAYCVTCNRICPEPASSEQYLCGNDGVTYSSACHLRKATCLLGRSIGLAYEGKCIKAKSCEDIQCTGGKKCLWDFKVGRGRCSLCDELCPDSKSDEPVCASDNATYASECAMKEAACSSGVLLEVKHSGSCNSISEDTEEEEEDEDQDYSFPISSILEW
Focal adhesion kinase 1 (Homo sapiens), sequence (Q05397 whole entry, looked up): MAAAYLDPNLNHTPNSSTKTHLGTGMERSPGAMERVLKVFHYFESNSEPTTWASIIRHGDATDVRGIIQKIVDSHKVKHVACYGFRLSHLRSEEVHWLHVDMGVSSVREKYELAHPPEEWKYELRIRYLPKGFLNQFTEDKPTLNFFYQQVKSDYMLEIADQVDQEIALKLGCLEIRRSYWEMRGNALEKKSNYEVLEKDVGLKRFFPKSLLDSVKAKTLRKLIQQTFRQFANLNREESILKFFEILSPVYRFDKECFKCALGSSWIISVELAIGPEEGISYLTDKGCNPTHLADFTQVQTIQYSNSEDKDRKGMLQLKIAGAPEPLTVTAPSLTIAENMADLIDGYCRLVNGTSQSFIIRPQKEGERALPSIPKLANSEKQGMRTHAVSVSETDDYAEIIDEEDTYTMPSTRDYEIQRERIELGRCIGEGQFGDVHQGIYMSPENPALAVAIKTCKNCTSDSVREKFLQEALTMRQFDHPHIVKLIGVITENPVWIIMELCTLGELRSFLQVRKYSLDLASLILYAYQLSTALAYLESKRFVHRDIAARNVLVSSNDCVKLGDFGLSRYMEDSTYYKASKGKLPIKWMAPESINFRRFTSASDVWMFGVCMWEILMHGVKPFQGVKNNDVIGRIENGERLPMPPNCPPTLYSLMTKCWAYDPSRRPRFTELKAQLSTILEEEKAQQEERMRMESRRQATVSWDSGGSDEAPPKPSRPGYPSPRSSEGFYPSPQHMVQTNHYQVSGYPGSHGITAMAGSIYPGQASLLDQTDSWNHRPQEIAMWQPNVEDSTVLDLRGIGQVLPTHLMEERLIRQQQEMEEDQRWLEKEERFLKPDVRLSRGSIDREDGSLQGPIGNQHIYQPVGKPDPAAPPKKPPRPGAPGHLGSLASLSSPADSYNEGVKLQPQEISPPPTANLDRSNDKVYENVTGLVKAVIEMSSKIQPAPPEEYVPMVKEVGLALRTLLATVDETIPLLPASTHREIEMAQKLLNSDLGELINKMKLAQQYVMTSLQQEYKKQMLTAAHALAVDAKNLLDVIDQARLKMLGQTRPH
Fibroblast growth factor 2 (Homo sapiens), sequence (P09038 whole entry, looked up): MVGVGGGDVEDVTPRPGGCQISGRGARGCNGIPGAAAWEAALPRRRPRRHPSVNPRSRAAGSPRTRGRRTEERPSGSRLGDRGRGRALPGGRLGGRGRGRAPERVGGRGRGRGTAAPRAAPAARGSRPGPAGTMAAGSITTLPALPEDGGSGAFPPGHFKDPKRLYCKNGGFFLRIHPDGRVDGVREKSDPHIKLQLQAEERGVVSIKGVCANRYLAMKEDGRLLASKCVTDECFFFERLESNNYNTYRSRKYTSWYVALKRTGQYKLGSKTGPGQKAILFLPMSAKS
Albumin (Bos taurus), sequence (P02769 whole entry, looked up): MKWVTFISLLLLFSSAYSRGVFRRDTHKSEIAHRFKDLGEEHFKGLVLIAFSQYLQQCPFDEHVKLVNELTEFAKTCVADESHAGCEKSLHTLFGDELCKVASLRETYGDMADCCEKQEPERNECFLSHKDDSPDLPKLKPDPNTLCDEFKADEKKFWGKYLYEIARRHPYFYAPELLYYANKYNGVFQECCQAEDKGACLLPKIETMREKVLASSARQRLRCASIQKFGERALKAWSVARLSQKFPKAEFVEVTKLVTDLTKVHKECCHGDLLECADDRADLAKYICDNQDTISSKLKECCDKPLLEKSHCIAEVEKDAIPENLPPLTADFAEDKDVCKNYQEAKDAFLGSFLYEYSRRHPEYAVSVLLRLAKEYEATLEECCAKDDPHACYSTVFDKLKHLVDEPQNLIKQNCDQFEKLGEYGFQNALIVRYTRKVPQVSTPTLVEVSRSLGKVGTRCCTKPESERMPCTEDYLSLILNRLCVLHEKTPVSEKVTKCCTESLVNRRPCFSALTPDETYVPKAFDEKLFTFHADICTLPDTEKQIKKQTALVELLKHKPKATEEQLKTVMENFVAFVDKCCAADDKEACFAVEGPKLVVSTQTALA

SMILES	composite z-score [1]	composite Z-score [2]	composite z-score [3]	composite z-score [4]	composite z-score [5]	composite z-score [6]	composite z-score [7]	composite z-score [8]	composite z-score [9]	composite z-score [10]	composite z-score [11]	composite z-score [12]	composite z-score [13]	composite z-score [14]	composite z-score [15]	composite z-score [16]	z-score [17]	composite z-score [18]	composite z-score [19]	z-score [20]
COc1ccc(O[C@H]2C=C[C@@H](C#Cc3ccccc3)O[C@@H]2CO)cc1	0.271	0.446 (inactive)	-0.0932	0.113	0.314	0.962	0.0803	-0.006	0.176	0.869	-0.0687	0.071	0.0306	0.744	0.365	0.0738	0.511	0.71	0.48	-1.67 (inactive)
CC(C)=CCCC(C)=CCON=C1[C@H]2CCn3c(=O)n(-c4ccccc4)c(=O)n3[C@H]2[C@H](O)[C@@H]2O[C@H]12	0.271	0.0213 (inactive)	0.185	-0.14	0.464	1.18	0.353	1.22	1.02	0.763	0.645	1.14	0.274	0.712	1.19	0.765	0.334	0.808	0.505	-0.416 (inactive)
COC(=O)CC=C[C@@H](C)[C@@H](C=NOC(C)CN1CCCCc2nc(C)c(C)cc21)NS(=O)(=O)c1ccc(C)cc1 (stereo not given in full)	-0.636	-0.292 (inactive)	0.0949	-0.19	-0.277	-0.065	0.0618	0.0692	1.17	-0.135	0.0454	0.156	0.0646	-0.207	0.927	0.601	-0.297	0.417	0.0721	0.183 (inactive)
COC(=O)CC=C[C@@H](C)[C@@H](C=NOC(C)CN1CCCCc2nc(C)c(C)cc21)OC (stereo not given in full)	0.276	-0.472 (inactive)	0.227	-0.0439	0.301	0.043	-0.0856	1.28	1.29	0.235	1.4	0.981	0.847	0	1.14	0.368	0.855	1.24	0.259	-0.183 (inactive)
CCOC(=O)[C@H](CC(C)C)NC(=O)CCC1CC(OC(=O)NCc2ccc3c(c2)OCO3)CC2(CCCC(COC(=O)NCCOc3ccccc3)O2)O1 (stereo not given in full)	0.232	-0.198 (inactive)	0.0469	-0.178	0.166	1.22	-0.248	1.33	0.99	1.14	0.424	1.17	0.0776	1.01	0.829	0.846	0.574	1.61	0.598	0.547 (inactive)
